From PubChem BioAssay (Tox21)
Inconclusive results are not listed. A structure can be active in one record and inactive in another. Activity calls are given as the source filed them. Unless noted, the call rests on the fitted dose curve; in most records, active means well fitted curve in the direction sought with a large enough effect in the repeat runs; inconclusive means weak or mixed curves; inactive means no such curve, though single readings can be large; an effect the other way counts as inactive or inconclusive.

What was measured:
[1] = qHTS assay to test for compound auto fluorescence at 590 nm (red) in HepG2 cells (AID 720674); further: on the % scale 0 is the no-effect control and ±100 the full control effect
Summary of the method: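 Intrinsic compound fluorescence in the red window (Ex/Em 540/590 nm) is measured in attached HepG2 cells exposed for 1 hr, DMSO vehicle as baseline, benchmarked to Rose Bengal sodium.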

[2] = qHTS assay to test for compound auto fluorescence at 460 nm (blue) in HEK293 cells (AID 720678); further: on the % scale 0 is the no-effect control and ±100 the full control effect
Summary of the method: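 Cells were seeded and left to adhere for 4-5 hr at 37C. Compounds were then pin-transferred. After an overnight incubation at 37C under 5% CO2, intrinsic fluorescence at 405/460 nm was measured and referenced to triamterene.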

[3] = qHTS assay to test for compound auto fluorescence at 590 nm (red) in HEK293 cells (AID 720679); further: on the % scale 0 is the no-effect control and ±100 the full control effect
Summary of the method: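 Each well held 2,000 HEK293 cells in medium containing 10% dialyzed FBS. Following 4-5 hr attachment at 37C, 23 nL test compound or DMSO was added; plates sat overnight, and red fluorescence (540/590nm) was recorded.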

[4] = qHTS assay to test for compound auto fluorescence at 535 nm (green) in HEK293 cells (AID 720680); further: on the % scale 0 is the no-effect control and ±100 the full control effect
[5] = qHTS assay to test for compound auto fluorescence at 460 nm (blue) in HEK293 cell free culture (AID 720681); further: on the % scale 0 is the no-effect control and ±100 the full control effect
Summary of the method: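 Test compounds were pinned into cell-free culture medium (DMEM with 10% FBS) and fluorescence was read directly at Ex/Em 405/460 nm. Signals were expressed as fluorescence equivalents of triamterene, with DMSO vehicle as control.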

[6] = qHTS assay to test for compound auto fluorescence at 535 nm (green) in HEK293 cell free culture (AID 720682); further: on the % scale 0 is the no-effect control and ±100 the full control effect
Summary of the method: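 No cells present: wells hold DMEM supplemented with 10% FBS, into which compound or vehicle is pinned. Green emission is then recorded (485 nm excitation, 535 nm emission) and scaled to fluorescein.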

[7] = qHTS assay to test for compound auto fluorescence at 590 nm (red) in HEK293 cell free culture (AID 720683); further: on the % scale 0 is the no-effect control and ±100 the full control effect
Summary of the method: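 Tox21 10K library compounds were pinned into cell-free DMEM with 10% FBS and fluorescence was read at excitation 540 nm. Activity is expressed as Rose Bengal sodium equivalency.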

[8] = qHTS assay to test for compound auto fluorescence at 590 nm (red) in HepG2 cell free culture (AID 720684); further: on the % scale 0 is the no-effect control and ±100 the full control effect
Summary of the method: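 Red fluorescence (540 nm excitation, 590 nm emission) was measured after compound transfer into cell-free MEM supplemented with 10% FBS. Values are equivalencies against Rose Bengal sodium.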

[9] = qHTS assay to test for compound auto fluorescence at 460 nm (blue) in HepG2 cell free culture (AID 720685); further: on the % scale 0 is the no-effect control and ±100 the full control effect
Summary of the method: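 Compound (23 nL) or DMSO pinned into cell-free MEM with 10% FBS; blue fluorescence read at 405/460 nm excitation/emission, expressed as auto-fluorescence equivalency to triamterene.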

[10] = qHTS assay to test for compound auto fluorescence at 535 nm (green) in HepG2 cell free culture (AID 720686); further: on the % scale 0 is the no-effect control and ±100 the full control effect
[11] = qHTS assay to test for compound auto fluorescence at 460 nm (blue) in HepG2 cells (AID 720687); further: on the % scale 0 is the no-effect control and ±100 the full control effect
Summary of the method: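 Cells (2,000/well in MEM with 10% FBS) attached overnight at 37 C, then were exposed to compound or DMSO for 1 hr at 37 C, 5% CO2. Fluorescence read at Ex/Em 405/460 nm, expressed as triamterene-equivalent signal.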

[12] = tested on: thyroid hormone receptor (rat, GH3 cells); assay: qHTS assay to identify small molecule agonists of the thyroid receptor (TR) signaling pathway (AID 743066; calls by dose curve; further: on the % scale 0 is the no-effect control and ±100 the full control effect)
Aromatase (Homo sapiens) = Aromatase (Homo sapiens) (UniProt P11511); assay: qHTS assay to identify aromatase inhibitors (AID 743083); further: nearly all actives have a fitted effect of over 55% in size; further: potency means the concentration at half of the fitted maximal effect
[13] = biological target: Luciferin 4-monooxygenase (Photinus pyralis) (UniProt P08659); assay: qHTS assay to identify small molecule inhibitors of firefly luciferase (AID 1224835); further: on the % scale 0 is the no-effect control and ±100 the full control effect; nearly all actives have a fitted effect of over 25% in size
Summary of the method: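 Quantitative HTS format; KM concentrations of both substrates. Purified P. pyralis FLuc activity quantified from luminescence images.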

[14] = qHTS RealTime-Glo MT Cell Viability Assay in HEK293 cells - 0 hour (AID 1224880); further: top concentration of the series differs between compounds; on the % scale 0 is the no-effect control and ±100 the full control effect; nearly all actives have a fitted effect of over 45% in size
Summary of the method: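 HEK293 cells mixed with RealTime-Glo reagents (NanoLuc plus cell-permeant prosubstrate) at 600 cells/well, preincubated 5 h at 37 C/5% CO2, then given 23 nL compound in DMSO. Nonlytic luminescence from viable cells was read at 0, 8, 16, 24, 32 and 40 h.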

[15] = qHTS assay to identify small molecule antagonists of the sonic hedgehog signaling (Shh) pathway (AID 1259369; calls by dose curve; further: on the % scale 0 is the no-effect control and ±100 the full control effect; nearly all actives have a fitted effect of over 45% in size)
Summary of the method: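 NIH/3T3-derived 3T3Gli1-Luc cells with stably integrated Gli1-Luc reporter were preincubated 4hr at 37 C, then given compounds in DMSO plus Shh conditioned medium and incubated 24hr. Firefly luciferase luminescence read after 30min reagent at room temperature.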

[16] = qHTS assay to identify small molecule antagonists of the progesterone receptor (PR) signaling pathway - cell viability counter screen (AID 1346798); further: on the % scale 0 is the no-effect control and ±100 the full control effect; nearly all actives have a fitted effect of over 50% in size
Summary of the method: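 Counter screen for cytotoxicity: viability of PR-UAS-bla HEK293T cells was measured with CellTiter-Glo luminescence following 16 hr compound exposure in the presence of R5020.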

[17] = qHTS assay to identify small molecule antagonists of the estrogen related receptor (ERR) signaling pathway (AID 1224819; further: nearly all actives have a fitted effect of over 50% in size; further: potency means the concentration at half of the fitted maximal effect)
Summary of the method: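 ERR reporter cells were plated at 2,000 cells/well and left 6 h at 37 C/5% CO2 before pin-tool transfer of compounds in DMSO. After 18 h at 37 C, One-Glo was added and luminescence was read 30 min later at room temperature.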

[18] = qHTS assay to identify small molecule agonists of the estrogen related receptor signaling pathway with the pleiotropic PPARgamma coactivator (PGC) (AID 1224823); further: on the % scale 0 is the no-effect control and ±100 the full control effect
Summary of the method: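 Cell-based luciferase assay in the NTP-supplied PGC/ERR line, 2,000 cells/well; 18 h compound exposure at 37 C, luminescence after One-Glo.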

[19] = qHTS assay to identify small molecule agonists of the estrogen related receptor (ERR) signaling pathway (AID 1224820); further: on the % scale 0 is the no-effect control and ±100 the full control effect
Summary of the method: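 Quantitative HTS of the LOPAC library used NTP ERR reporter cells treated 18 h at 37 C. Signal is luminescence after One-Glo addition and a 30 min room-temperature incubation.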

[20] = qHTS assay to identify small molecule agonists of H2AX (AID 1224845; active means well fitted activation curve with a large enough effect in the signal ratio in the repeat runs, not every such curve was filed as active; the % refers to the signal ratio; further: on the % scale 0 is the no-effect control and ±100 the full control effect)
Summary of the method: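 Wild-type CHO-K1 cells plated overnight, then exposed 3 hr at 37C to compounds at 15 concentrations (0.76% DMSO). Lysed, then HTRF anti-pH2AX(S139)-cryptate/anti-H2AX-d2 detection after 24 hr at room temperature; emissions 665 and 620 nm.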

[21] = biological target: Acetylcholinesterase (Homo sapiens) (UniProt P22303); assay: Acetylcholinesterase (AChE) small molecule antagonists: colormetric cell-based qHTS assay (AID 1347395; calls by dose curve; further: nearly all actives have a fitted effect of over 30% in size; further: potency means the concentration at half of the fitted maximal effect)
Summary of the method: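 Cells (SH-SY5Y, 2,000 per well) are seeded and left overnight at 37 C. Compound is added for 30 min, then DTNB and acetylthiocholine for a further 90 min at 37 C before absorbance-based thiocholine detection.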

[22] = biological target: Acetylcholinesterase (Homo sapiens) (UniProt P22303); assay: Acetylcholinesterase (AChE) small molecule antagonists: enzyme-based qHTS assay (AID 1347397; calls by dose curve; further: on the % scale 0 is the no-effect control and ±100 the full control effect; nearly all actives have a fitted effect of over 55% in size); settings: Potency: AChE enzyme activity inhibition; outcome: AChE enzyme activity inhibition
Summary of the method: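 Recombinant human AChE, dispensed at 50 mU/mL, was preincubated with Tox21 10K compounds or DMSO vehicle for 30 min at room temperature. DTNB plus acetylthiocholine was then added, and thiocholine was measured colorimetrically after a further 10 min.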

[23] = biological target: Acetylcholinesterase (Homo sapiens) (UniProt P22303); assay: Acetylcholinesterase (AChE) small molecule antagonists: fluorescence cell-based qHTS assay (AID 1347398; calls by dose curve; further: on the % scale 0 is the no-effect control and ±100 the full control effect; nearly all actives have a fitted effect of over 50% in size); settings: Potency: AChE activity; outcome: AChE activity
Summary of the method: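 Human SH-SY5Y cells were plated overnight at 37 C, exposed to compound for 30 min at 37 C, 5% CO2, then given acetylthiocholine plus Thiolite Green for 40 min at room temperature; thiocholine fluorescence (Ex/Em 490/520 nm) reports endogenous AChE activity.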

[24] = biological target: Acetylcholinesterase (Homo sapiens) (UniProt P22303); assay: Acetylcholinesterase (AChE) small molecule antagonists: enzyme-based qHTS assay with human liver microsomes (AID 1347399; calls by dose curve; further: on the % scale 0 is the no-effect control and ±100 the full control effect; nearly all actives have a fitted effect of over 60% in size); settings: Potency: qHTS inhibition; outcome: qHTS inhibition
Summary of the method: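 Recombinant human AChE (50 mU/mL in the enzyme mix) and human liver microsomes (0.25 mg/mL final) were preincubated with compound and NADPH (0.25 mg/mL final) for 30 min at 37 C. Acetylthiocholine/DTNB was then added; thiocholine was read colorimetrically after 10 min at room temperature.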

[25] = tested on: estrogen-related receptor alpha (ERRalpha) with PGC-1alpha coactivator, human; assay: qHTS assay to identify small molecule antagonists of the estrogen related receptor signaling pathway with the pleiotropic PPARgamma coactivator (PGC) (AID 1224821; calls by dose curve; further: potency means the concentration at half of the fitted maximal effect; nearly all actives have a fitted effect of over 50% in size)
Summary of the method: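 Quantitative HTS for antagonism: PGC/ERR cells received compounds after 6 h attachment and were incubated 18 h at 37 C, with luminescence (One-Glo) as the endpoint.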

[26] = qHTS assay to identify small molecule antagonists of the estrogen related receptor signaling pathway with the pleiotropic PPARgamma coactivator (PGC) cell viability counter screen (AID 1224822)
Summary of the method: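 PGC/ERR cells were seeded at 2,000 cells/well, rested 6 h at 37 C/5% CO2, then given compounds in DMSO by pin tool and incubated 17.5 h at 37 C. Viability came from CellTiter-Fluor fluorescence after 30 min.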

[27] = biological target: Aryl hydrocarbon receptor (Homo sapiens) (UniProt P35869); assay: qHTS assay to identify small molecule that activate the aryl hydrocarbon receptor (AhR) signaling pathway (AID 743085);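 further: HG2L7.5c1 human HepG2 liver cells with stably integrated DRE-driven firefly reporter; on the % scale 0 is the no-effect control and ±100 the full control effect; nearly all actives have a fitted effect of over 15% in size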
Summary of the method: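 Compounds were tested in HepG2 hepatocellular carcinoma cells harbouring a stably integrated luciferase gene under control of 20 DREs. Increased reporter signal after 24 h treatment at 37C was taken as AhR activation.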

[28] = qHTS assay to identify small molecule agonists of the estrogen related receptor (ERR) signaling pathway from Tox21 library (AID 1224849; calls by dose curve; further: on the % scale 0 is the no-effect control and ±100 the full control effect; nearly all actives have a fitted effect of over 15% in size); settings: ERR reporter cell line, ONE-Glo luciferase, 18 h; at 92.4 µM (top of the series) unless noted
Summary of the method: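 ERR reporter cell line (NTP) seeded, rested 6 h at 37 C/5% CO2, then pinned with Tox21 compounds in DMSO. After 18 h at 37 C, ONE-Glo luciferase luminescence was read following 30 min at room temperature.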

[29] = Caspase-3/7 induction in HepG2 cells by small molecules, qHTS assay (AID 1346978); further: on the % scale 0 is the no-effect control and ±100 the full control effect; nearly all actives have a fitted effect of over 15% in size
Summary of the method: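 Wild-type HepG2 cells (2,000/well) were settled 5 h at 37 C, 5% CO2, then exposed to compounds in DMSO for 17 h. Caspase-3/7 activity was read by luminescence 30 min after adding Caspase-Glo 3/7 reagent at room temperature.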

[30] = qHTS assay for small molecule agonists of the p53 signaling pathway (AID 651631; calls by dose curve; further: on the % scale 0 is the no-effect control and ±100 the full control effect; nearly all actives have a fitted effect of over 15% in size)
Summary of the method: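 Agonist mode screen using a stably integrated beta-lactamase gene under p53 response elements in HCT-116 cells. Compound exposure lasts 16 h at 37 °C; fluorescence intensity is measured following 2 h FRET substrate loading.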

[31] = qHTS assay to identify small molecule agonists of the estrogen related receptor signaling pathway with the pleiotropic PPARgamma coactivator (PGC) from Tox21 10K library (AID 1224842)
Summary of the method: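 PGC/ERR reporter cells (NTP line) were seeded 2,000 per well, rested 6 h at 37 C/5% CO2, then pin-dosed with compounds in DMSO for 18 h at 37 C; luciferase read by One-Glo luminescence after 30 min at room temperature.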

Sequence of Aromatase (Homo sapiens) (P11511 whole entry, looked up): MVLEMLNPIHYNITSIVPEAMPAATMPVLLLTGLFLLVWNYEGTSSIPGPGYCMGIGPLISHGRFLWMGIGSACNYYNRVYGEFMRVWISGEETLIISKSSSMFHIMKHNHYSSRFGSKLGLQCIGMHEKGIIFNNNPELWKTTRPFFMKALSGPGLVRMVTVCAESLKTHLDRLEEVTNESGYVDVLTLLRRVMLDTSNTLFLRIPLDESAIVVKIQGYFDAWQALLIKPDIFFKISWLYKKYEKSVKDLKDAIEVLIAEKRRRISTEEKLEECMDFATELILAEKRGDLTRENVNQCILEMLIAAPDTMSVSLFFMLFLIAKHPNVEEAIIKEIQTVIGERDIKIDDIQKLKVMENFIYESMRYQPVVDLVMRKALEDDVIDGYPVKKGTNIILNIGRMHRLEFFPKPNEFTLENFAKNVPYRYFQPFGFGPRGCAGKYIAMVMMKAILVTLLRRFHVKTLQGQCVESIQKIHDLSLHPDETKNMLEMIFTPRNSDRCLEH
Sequence of Acetylcholinesterase (Homo sapiens) (P22303 whole entry, looked up): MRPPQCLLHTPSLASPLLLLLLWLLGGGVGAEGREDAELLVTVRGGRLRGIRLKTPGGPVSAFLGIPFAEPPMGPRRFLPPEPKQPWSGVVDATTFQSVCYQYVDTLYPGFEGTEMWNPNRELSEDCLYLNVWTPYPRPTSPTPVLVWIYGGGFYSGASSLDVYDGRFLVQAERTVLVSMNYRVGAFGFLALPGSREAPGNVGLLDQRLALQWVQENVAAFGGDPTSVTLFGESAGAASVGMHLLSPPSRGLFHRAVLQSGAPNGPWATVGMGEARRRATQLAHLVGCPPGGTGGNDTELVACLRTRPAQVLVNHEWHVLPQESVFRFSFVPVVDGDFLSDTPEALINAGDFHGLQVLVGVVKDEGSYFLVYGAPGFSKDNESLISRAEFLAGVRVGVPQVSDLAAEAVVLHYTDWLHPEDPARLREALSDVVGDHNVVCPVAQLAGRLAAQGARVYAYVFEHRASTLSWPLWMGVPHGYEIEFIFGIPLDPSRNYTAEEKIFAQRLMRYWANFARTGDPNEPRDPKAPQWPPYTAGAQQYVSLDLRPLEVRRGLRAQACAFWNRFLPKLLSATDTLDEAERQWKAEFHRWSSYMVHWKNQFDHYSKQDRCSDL
Sequence of Luciferin 4-monooxygenase (Photinus pyralis) (P08659 whole entry, looked up): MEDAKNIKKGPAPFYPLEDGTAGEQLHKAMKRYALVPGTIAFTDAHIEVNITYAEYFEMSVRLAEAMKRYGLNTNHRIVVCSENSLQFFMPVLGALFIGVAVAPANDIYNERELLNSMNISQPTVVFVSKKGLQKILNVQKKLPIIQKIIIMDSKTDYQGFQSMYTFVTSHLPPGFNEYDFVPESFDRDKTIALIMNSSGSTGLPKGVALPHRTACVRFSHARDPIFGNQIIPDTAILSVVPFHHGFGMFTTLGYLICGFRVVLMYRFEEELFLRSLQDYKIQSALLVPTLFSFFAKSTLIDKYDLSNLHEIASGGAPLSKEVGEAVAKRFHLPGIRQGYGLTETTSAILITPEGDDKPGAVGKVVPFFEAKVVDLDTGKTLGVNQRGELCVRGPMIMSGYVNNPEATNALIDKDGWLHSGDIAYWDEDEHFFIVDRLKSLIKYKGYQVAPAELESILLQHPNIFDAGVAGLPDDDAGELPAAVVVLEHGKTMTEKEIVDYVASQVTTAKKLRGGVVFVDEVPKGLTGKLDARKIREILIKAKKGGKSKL
Sequence of Aryl hydrocarbon receptor (Homo sapiens) (P35869 whole entry, looked up): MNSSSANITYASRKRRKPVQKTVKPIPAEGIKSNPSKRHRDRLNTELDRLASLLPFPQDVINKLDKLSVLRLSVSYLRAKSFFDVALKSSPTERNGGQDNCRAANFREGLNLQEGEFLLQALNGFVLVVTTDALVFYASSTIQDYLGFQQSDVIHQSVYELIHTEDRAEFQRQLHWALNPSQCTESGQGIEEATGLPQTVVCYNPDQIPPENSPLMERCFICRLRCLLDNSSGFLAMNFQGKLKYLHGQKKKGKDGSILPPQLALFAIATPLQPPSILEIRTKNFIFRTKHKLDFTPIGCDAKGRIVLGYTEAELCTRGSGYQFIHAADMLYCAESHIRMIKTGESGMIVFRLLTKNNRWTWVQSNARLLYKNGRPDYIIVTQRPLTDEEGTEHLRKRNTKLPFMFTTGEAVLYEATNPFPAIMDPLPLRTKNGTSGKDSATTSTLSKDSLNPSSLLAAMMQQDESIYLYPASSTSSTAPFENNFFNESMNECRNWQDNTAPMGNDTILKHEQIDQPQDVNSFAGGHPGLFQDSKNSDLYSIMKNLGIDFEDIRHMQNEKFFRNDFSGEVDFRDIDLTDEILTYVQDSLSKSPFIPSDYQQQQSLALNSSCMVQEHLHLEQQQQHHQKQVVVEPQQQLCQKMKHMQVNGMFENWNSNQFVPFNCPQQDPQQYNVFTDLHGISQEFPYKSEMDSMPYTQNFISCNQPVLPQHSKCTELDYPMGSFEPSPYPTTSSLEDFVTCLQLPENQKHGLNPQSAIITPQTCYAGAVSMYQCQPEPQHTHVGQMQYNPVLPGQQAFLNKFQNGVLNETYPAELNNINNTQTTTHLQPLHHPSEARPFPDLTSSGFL

Cc1ccc(O)cc1C
inactive: outcome [1] | Potency [2] | outcome [3] | Potency [4] | Potency [5] | Potency [6] | outcome [7] | outcome [8] | Potency [9] | Potency [10] | Potency [11] | Potency [12] | Potency (Aromatase (Homo sapiens)) | Potency [13] | outcome [14] | Potency [15] | Potency [16]

CCn1cnc2c(Nc3cccc(Cl)c3)nc(N[C@@H]3CCCC[C@@H]3N)nc21
inactive: Potency [17] | Potency [18]

c1ccc2c(c1)[I+]c1ccccc1-2
active: Potency [17] 0.031 µM
inactive: Potency [19] | Potency [18]

CCCCCCCCCc1ccc(OCCOCCO)cc1
active: Potency (Aromatase (Homo sapiens)) 21.1 µM
inactive: Potency [20] | Potency [21] | Potency [22] | Potency [23] | Potency [24]

CC(C)(C)c1cc(C=C(C#N)C#N)cc(C(C)(C)C)c1O
inactive: Potency [19] | Potency [18]
active: Potency [17] 0.276 µM | Potency [25] 0.181 µM

c1ccc(CCCN2CCN(CCOC(c3ccccc3)c3ccccc3)CC2)cc1
inactive: Potency [26] | Potency [18]

c1ccc2c(c1)ccc1ncccc12
inactive: Potency (Aromatase (Homo sapiens)) | Potency [27] | activity change, positive = activation [28] -4.48% | Potency [29] | Potency [21] | Potency [22] | Potency [23] | Potency [24]

NC(=Nc1ccccc1)Nc1ccccc1
inactive: Potency [30] | Potency [29] | Potency [22] | Potency [23] | Potency [24]
active: Potency (Aromatase (Homo sapiens)) 23.7 µM | Potency [31] 12.2 µM | activity change, positive = activation [28] 17.6%
63.3 µM (active) and inactive: Potency [21]
